Screening data: PubChem, National Center for Advancing Translational Sciences (NCATS)
Only some compounds are listed: those with a hit (about 10% of all), similar ones and a draw of the others.
GPT2 inh – blocks human glutamate pyruvate transaminase 2 | Recombinant GPT2, coupled pyruvate oxidase/HRP Amplex Red fluorescence | Potency, µM (titrated, usually from 57.7 µM), usual class: inhibitors | AID 1671188 | Q8TD30 | actives 0.25% (n = 100,000); further: nearly all actives have a fitted effect of over 60% in size
Target sequence (Q8TD30 whole entry, looked up): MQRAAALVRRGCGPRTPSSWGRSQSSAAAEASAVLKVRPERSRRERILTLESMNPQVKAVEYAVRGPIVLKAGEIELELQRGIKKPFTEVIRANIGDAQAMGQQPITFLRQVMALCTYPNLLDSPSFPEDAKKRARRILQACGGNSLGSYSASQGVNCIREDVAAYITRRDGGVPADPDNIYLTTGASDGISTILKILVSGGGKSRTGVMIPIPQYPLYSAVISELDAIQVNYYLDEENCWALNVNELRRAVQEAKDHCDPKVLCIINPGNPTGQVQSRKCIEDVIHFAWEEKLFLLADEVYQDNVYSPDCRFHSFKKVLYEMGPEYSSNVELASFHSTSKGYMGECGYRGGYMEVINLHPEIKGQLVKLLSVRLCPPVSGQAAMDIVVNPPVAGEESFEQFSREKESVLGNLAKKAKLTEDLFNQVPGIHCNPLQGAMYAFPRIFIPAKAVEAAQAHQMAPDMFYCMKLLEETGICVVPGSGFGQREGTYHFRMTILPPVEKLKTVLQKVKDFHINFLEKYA
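GPT2 10ng/uL, a-KG 250uM, L-Ala 2mM, HEPES pH7.5 + 0.0001% Tween; 30 min RT. Then Amplex mix (PO/HRP/ThPP), 30 min RT dark, fluorescence. AOA 50uM used as positive control.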
NIH3T3 tox – cytotoxic compounds in NIH 3T3 cells; NIH 3T3 viability, CellTiter-Glo ATP luminescence, 48-72 h; Potency, µM (highest dose often 96.7 µM), most hits filed as inhibitors; actives 4.3% (n = 94,000); further: nearly all actives have a fitted effect of over 55% in size
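Cells were seeded at 400 per well, treated with pin-transferred compound, and kept 48 or 72 hr at 37 °C before CellTiter-Glo addition and luminescence imaging of cellular ATP.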
Luciferase inh – inhibitors of firefly (Photinus pyralis) luciferase. AID 1347043. P08659. actives 2.5% (n = 76,000). Potency, µM (series often up to 115 µM), usual class: inhibitors. purified P. pyralis luciferase, luminescence, biochemical; further: nearly all actives have a fitted effect of over 65% in size
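FLuc 10nM, D-luciferin 10uM, ATP 10uM, Mg acetate 10mM, Tris acetate pH 7.5, Tween/BSA; cpd qHTS; enzyme added last; CCD luminescence.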
HEK293 tox – cytotoxic compounds in HEK 293 cells; HEK 293 viability, ATP luminescence (CellTiter-Glo), 48-72 h; Potency, µM (titrated, usually from 115 µM), most hits filed as inhibitors; actives 6.6% (n = 94,000); further: nearly all actives have a fitted effect of over 60% in size
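250 HEK 293 cells/well; compound by pintool; incubated 48 or 72 hr at 37 degree Celsius; CellTiter-Glo added, 10 min RT, luminescence imaged.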
hNpr1 antagonist – antagonists of human natriuretic peptide receptor Npr1 | P16066 | HEK293 hNpr1 GloSensor cGMP, ANP-stimulated luminescence | Potency, µM (series often up to 46.3 µM), hits mostly inhibitors | actives 1.6% (n = 76,000) | AID 1347048; calls by dose curve; further: nearly all actives have a fitted effect of over 60% in size
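HEK293 cells stably expressing human Npr1 and cGMP GloSensor pGS-40F, loaded 2 h with 2% GloSensor reagent, given compound 30 min at room temperature. Luminescence read before and 20 min after 0.1 nM hNppA.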
Numbers stand for hits; n = inactive; u = inconclusive; x = not tested or not shown; ! = a repeat was not active. Unless noted, the call rests on the fitted dose curve; in most records, active means well fitted curve in the direction sought with a large enough effect; inconclusive means small, poorly fitted or top-dose-only effect, or another doubt; inactive means no such curve, though single readings can be large; an effect the other way counts as inactive or inconclusive.

SMILES	GPT2 inh	NIH3T3 tox	Luciferase inh	HEK293 tox	hNpr1 antagonist
COc1ccc(C(=O)N2CCC(C(=O)N3CCC(c4nc5ncccc5[nH]4)CC3)CC2)cc1	n	n	x	n	x
C[S+](=O)([O-])NC1CCN(Cc2cccc(-c3cccs3)c2)CC1	n	u	x	u	x
COCCN1CCNc2cc(-c3cc(Cl)ccc3OC)ncc2C1	n	u	u	u	n
CC(C)c1ccc(C(=O)NC[C@@H]2CC[C@H]3C[C@@H]2C3(C)C)cc1	n	u	n	u	n
Cc1ccc(CCNC(=O)C2CCN(C(=O)c3nnn4c3COC(c3ccc(C)cc3)C4)CC2)cc1 (stereo not given)	n	n	8.91µM	n	n
O=C(NCc1ccccc1)c1ccccc1OC1CN(Cc2cccnc2Cl)C1	n	u	x	44.7µM	x
COCCNC(=O)c1cn2cc(-c3ccc(F)cc3)sc2n1	n	u	x	u	x
O=C(NC1CCCN(c2cc(-c3ccc(F)cc3)[nH]n2)C1)c1ccc(F)cc1F (stereo not given)	n	u	n	u	n
O=C(Nc1ccc2c(N3CCCC3)ncnc2c1)c1ccccc1Cl	n	25.1µM	u	u	n
O=C(NC1CC1)C1CCCN1C(=O)c1cccc(-c2ccccn2)c1 (stereo not given)	n	n	x	n	x
O=C(Cc1ccccc1)NCC1CN(Cc2ccc3[nH]ccc3c2)CC12CN(c1ccccc1)C2 (stereo not given)	n	22µM	n	40µM	n
O=C1CC(c2ccccc2)N(C(=O)CNC(=O)c2n[nH]c3ccccc23)CCCCCN1 (stereo not given)	n	n	25µM	n	n
Cc1nn2c(c1-c1ccnn1C(C)C)N(Cc1ccc3c(c1)CCO3)CCC2	n	32µM	n	u	n
COCCN1Cc2[nH]nc(-c3ccc(OC)c(F)c3)c2CC1=O	n	79µM	n	n	n
CCN1c2cc(C(=O)Nc3cccc(Cl)c3)ccc2C(=O)N2CCCCCC21 (stereo not given)	u	39.8µM	n	u	n
COc1ccc(C(=O)N2CCN(Cc3ccccc3-c3ccccc3F)CC2)cc1	n	u	x	u	x
COc1ccc(CN2C[C@H](O)C[C@H]2c2nc(-c3ccc(C)c(F)c3)no2)cc1	n	u	35µM	u	n
CCNC(=O)N[C@H]1CO[C@H]2[C@@H]1OC[C@@H]2Nc1nccc(-c2ccc(-c3ccccc3)cc2)n1	n	n	u	10µM	11.2µM
COc1ccc(-c2cc(C(=O)NCCc3ccccc3F)c3cnn(C)c3n2)cc1	u	u	x	31.6µM	x
O=C(NC1CCCc2c1[nH]c1c(Cl)cccc21)C1(c2ccccc2)CCOCC1 (stereo not given)	n	n	n	n	n
Cc1cc(Cl)ccc1-n1nc(C)c([C@@H]2C=C[C@@H](NC(=O)CCC(=O)O)C2)c1C	n	n	40µM	n	n
COc1cccc(CC(=O)N2CCC(Cc3nc(-c4ccncc4)n[nH]3)C2)c1 (stereo not given)	n	u	n	13µM	n
COCCNC[C@@H]1C=C(C)[C@H](Cc2nnc(-c3ccc(N(C)C)cc3)o2)C[C@H]1C(C)C	n	40µM	n	25µM	n
CC1(CNc2ccccc2)COc2ccc(C(=O)NCc3cccs3)cc2N1 (stereo not given)	n	u	n	100µM	n
CC1(C)OC2=C(C(=O)c3ccccc3C2=O)[C@H](NCc2ccccc2)[C@H]1O	13.7µM	x	x	x	x
SMILES	GPT2 inh	NIH3T3 tox	Luciferase inh	HEK293 tox	hNpr1 antagonist
CC1=NOC2(CCN(Cc3ccc(C(F)(F)F)cc3)CC2)C1	n	u	n	u	n
COc1ccc(C(=O)N2CCCC2C(=O)N2CCC(N3Cc4cccn4C3=O)CC2)cc1 (stereo not given)	n	n	x	n	x
CC1=C[C@@H](CNS(=O)(=O)c2ccc(F)cc2)[C@H](C(C)C)C[C@H]1CC(=O)NCCN(C)C	n	40µM	n	u	n
O=C(c1ccccc1F)N1CCc2nc(C3CC3)nc(-c3ccc(Cl)cc3)c2C1	n	u	x	n	x
C[C@@]12CO[C@H](c3ccccc3)C[C@@H]1C[C@@H](N1CCN(CC3CC3)CC1)C2	x	n	x	u	x
Cn1cc(-c2cnc3[nH]cc(CC(=O)NCc4ccncc4)c3c2)cn1	n	u	n	n	n
O=C(NC1CCN(c2ccc3nnc(-c4ccccc4)n3n2)C1)c1ccc(F)cc1 (stereo not given)	x	n	x	n	x
CNC(=O)c1cc(C2CC2)nc2onc(C3CCCN3C(=O)Nc3ccc(C)c(F)c3)c12 (stereo not given)	x	n	x	n	x
Cc1ccccc1[C@H]1C[C@@H](O)[C@@H](O)[C@@H]1NS(=O)(=O)c1ccc(C(F)(F)F)cc1	n	n	n	100µM	n
O=C(O)COc1ccc(-c2nccc3c2C(=O)N(Cc2c[nH]c4ccccc24)CC(COc2ccccc2)O3)cc1 (stereo not given)	n	u	u	n	n
COc1ccc(-c2nc(C)nc3c2CCN(C(=O)c2ccc4c(c2)OCO4)CC3)cc1	n	n	n	u	n
COc1ccc(C(=O)N2CCC3(CC2)CC(c2nc(C)no2)N(C)C3)cc1 (stereo not given)	u	n	x	n	x
CCN1c2cc(C(=O)Nc3ccc(Cl)c(F)c3)ccc2C(=O)N2CCCCC21 (stereo not given)	n	u	n	35µM	n
O=C(Cc1ccc2c(c1)OCO2)NCc1cccnc1N1CCOCC1	n	n	28µM	n	n
COc1ccccc1-c1cccc(C(=O)N2CCN([S+](=O)([O-])c3ccccc3)CC2)c1	n	u	x	32µM	x
O=C1N(CCc2ccccc2)c2ccccc2C12CCN(Cc1ccncc1)C2 (stereo not given)	u	35µM!	n	35µM	u
COc1cccc(CNC(=O)c2ccc3c(c2)N(C(=O)c2ccc(F)cc2)CC3)c1	n	u	n	u	n
COCCN1C(=O)CCc2cc(NC(=O)c3ccc4c(c3)OCO4)ccc21	n	n	39.8µM	u	n
CN1C[C@H](C(=O)Nc2nccs2)C[C@H]1c1cccc(C(F)(F)F)c1	u	u	n	u	u
Cc1ccc(C)c(-c2cc3c(=O)n(CCNC(=O)c4ccccc4F)ccn3n2)c1	n	u	n	u	n
CC(=O)Nc1ccc(CN(C)Cc2ccc(-c3ccccc3)cc2)cc1	n	u	n	79.4µM	n
O=C1N(c2ccccc2)c2ccccc2C12CCN(Cc1ccc(C(F)(F)F)cc1)C2 (stereo not given)	n	u	x	50.1µM	x
Cc1ccc2c(n1)N(C)[C@H](CO)CCN(Cc1ccc(C(F)(F)F)cc1)C2	n	63µM	n	35µM	n
Cc1ccsc1C(=O)Nc1ccc2c(N3CCCCC3)ncnc2c1	n	35.5µM	u	u	n
COc1ccc(CN2CCn3c(nn(-c4ccc(OC)cc4)c3=O)C2)cc1	n	n	x	n	x
O=C(NC1CCN(c2cc(-c3ccc(F)cc3)[nH]n2)CC1)c1c[nH]c2ccccc12	n	31.6µM	n	u	n
COc1ccc(-n2nc3n(c2=O)CCN(C(=O)c2ccc(C(F)(F)F)cc2)C3)cc1	n	32µM	x	n	x
O=C(CC[C@@H]1CNC(=O)[C@@H]2C[C@H](NC(=O)Nc3ccccc3)CN12)NCc1ccccc1	u	n	n	n	n
COc1ccccc1C(=O)N1CCN(Cc2ccccc2-c2ccc(C)c(Cl)c2)CC1	n	35µM	x	u	x
Cc1cc(C)cc(-c2ccc(CN3C4CCC3CN(C(=O)c3ccncc3)C4)cc2)c1	n	u	x	45µM	x
